Source: PubChem BioAssay (Johns Hopkins Ion Channel Center)
Most compounds without a hit are left out; they make up all but 1.6% or so of the library.
KCNQ2 inh – KCNQ2 (rat) channel inhibition; B-score at 10 µM; 310,000 tested, 1.1% active; O88943; AID 2156; CHO-K1 KCNQ2, FluxOR thallium flux, 20 min; stronger effect = lower value;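 active = fluorescence ratio B-score at most minus 3 library SDs, with starting brightness B-score within 2 library SDs, cut at about -5.5 in these data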
KCNQ2 enhance – enhances the rat KCNQ2 potassium channel; AID 2239; B-score at 10 µM; 310,000 tested, 0.54% active; O88943; CHO-K1 KCNQ2, FluxOR thallium flux fluorescence; stronger effect = higher value;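 active = fluorescence ratio B-score at least 3 SD of library B-scores, with initial fluorescence B-score within 3 of them, cut at about 5.3 in these data; same plate scores as AID 2156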;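 note: B-score of peak minus minimum over baseline fluorescence ratio after K+ and Tl+ stimulus; positive B-score means potentiation of KCNQ2 with more thallium influx and brighter signal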
Active calls of the source: *.

How did Cc1ccc(OC/C(=N\O)C(C)(C)C)c([N+](=O)[O-])c1 do in these assays?
KCNQ2 inh: inactive

How did COc1cccc(NC(=O)CN(C)C(=O)c2oc3c(ccc4ccccc43)c2C)c1 do in these assays?
KCNQ2 inh: inactive

Results for COc1ccc(CC(=O)Nc2cccc(/C(C)=N/NC(=O)c3cccc([N+](=O)[O-])c3)c2)cc1 ?
KCNQ2 inh: -6*; KCNQ2 enhance: -6

How did CC(C)Cn1c(N)c(C(=O)COC(=O)CCNS(=O)(=O)c2ccccc2)c(=O)n(C)c1=O do in these assays?
KCNQ2 inh: inactive; KCNQ2 enhance: 0.81

Results for O=S(=O)(NCc1ccccc1)c1ccc(Br)s1 ?
KCNQ2 inh: inactive

How did Cc1cc(C)cc(NC(=O)/C=C/c2ccc([N+](=O)[O-])s2)c1 do in these assays?
KCNQ2 inh: inactive

What do the screens show for `Cc1ccc(CN2CCN(/N=C/c3ccc(C(F)(F)F)cc3)CC2)c(C)c1`?
KCNQ2 inh: inactive

How did Cc1cc(C)c(C(=O)COC(=O)c2cc([N+](=O)[O-])ccc2NCCO)cc1C do in these assays?
KCNQ2 inh: inactive

How did O=C(Nc1cccc(Cl)c1)N1N=CCC1c1ccccc1 (stereo not drawn) do in these assays?
KCNQ2 inh: -6.2*; KCNQ2 enhance: -6.2

Results for CCC(C)(C)NC(=O)C(c1ccc(C)cc1)N(CC1CCCO1)C(=O)CNC(=O)c1cccs1 (stereo not drawn) ?
KCNQ2 inh: -5.8*; KCNQ2 enhance: -5.8

Results for CC1CC(C)CN(CCCNC(=O)C2CCCN(S(=O)(=O)N3CC(C)CC(C)C3)C2)C1 (stereo not drawn) ?
KCNQ2 inh: inactive

What do the screens show for `CCOC(=O)C1CCCN(C(=O)c2cc(-c3ccc(C)cc3)nc3ccccc23)C1` (stereo not drawn)?
KCNQ2 inh: -5.6*; KCNQ2 enhance: -5.6

How did CCC(=O)N(CCC(Cc1ccccc1)c1ccc2c(c1)OCO2)Cc1ccccc1F (stereo not drawn) do in these assays?
KCNQ2 inh: inactive

Results for CC1(C)CC(=O)C(C(C#Cc2ccccc2)C2=C(O)CC(C)(C)CC2=O)=C(O)C1 ?
KCNQ2 inh: -5.7*; KCNQ2 enhance: -5.7

How did COc1cccc(N2C(=O)Nc3ccc(Br)cc3C2(O)C(=O)NCCN(C)C)c1 (stereo not drawn) do in these assays?
KCNQ2 inh: inactive

How did CCn1c2c(c(=N)c3c1CCC3)CCC2 do in these assays?
KCNQ2 inh: inactive

Results for Cc1ccc(S(=O)(=O)NC(C(=O)OCC(=O)NC(=O)c2cccn2C)C(C)C)cc1 (stereo not drawn) ?
KCNQ2 inh: inactive; KCNQ2 enhance: 0.09

What do the screens show for `Cc1ccc(CN(CC(O)COc2cccc3[nH]cc(C)c23)C(C)(C)C)cc1` (stereo not drawn)?
KCNQ2 inh: -6.7*; KCNQ2 enhance: -6.7

What do the screens show for `CSc1ccc(CN2CCC(n3nccc3NC(=O)CCCc3ccccc3)CC2)cc1`?
KCNQ2 inh: inactive; KCNQ2 enhance: 1.5

How did COc1ccc(-c2noc(CSc3nnc(Cc4ccccc4)n3-c3ccc(Cl)cc3)n2)cc1 do in these assays?
KCNQ2 inh: inactive

How did CCC(C(=O)OCC(=O)NC(=O)c1ccccc1)c1ccccc1 (stereo not drawn) do in these assays?
KCNQ2 inh: inactive

What do the screens show for `CCC1Oc2ccc(C)cc2N(CC(=O)NCCN2CCOCC2)C1=O` (stereo not drawn)?
KCNQ2 inh: inactive

How did CC(C)CNC(=O)c1c2c(nc3ccccc13)-c1ccccc1CC2 do in these assays?
KCNQ2 inh: inactive

What do the screens show for `COC(=O)c1ccc(-n2c(C)ccc2-c2ccccc2)cc1`?
KCNQ2 inh: -6.6*; KCNQ2 enhance: -6.6

What do the screens show for `Cc1nn(C)c(C(=O)NNC(=S)Nc2ccc(F)cc2)c1[N+](=O)[O-]`?
KCNQ2 inh: inactive

What do the screens show for `O=C(CSc1nnc(SCc2ccc(Cl)cc2)s1)N/N=C/c1c(Cl)cccc1Cl`?
KCNQ2 inh: inactive; KCNQ2 enhance: 5.4*

What do the screens show for `O=C(COc1ccc(Cl)cc1)NCCSCc1cccc(Cl)c1`?
KCNQ2 inh: -7.5*; KCNQ2 enhance: -7.5

How did O=C(NCc1cccs1)c1cc(-c2ccccc2)nc2ccccc12 do in these assays?
KCNQ2 inh: inactive; KCNQ2 enhance: 0.3

Results for Cc1nn(C(C)C(=O)NCCCN2CCCC2)c(=O)c2nn(-c3ccccc3)c(C)c12 (stereo not drawn) ?
KCNQ2 inh: inactive; KCNQ2 enhance: 0.28

How did C=CCn1c(=O)c(C(=O)Nc2ccccc2S(N)(=O)=O)c(O)c2ccccc21 do in these assays?
KCNQ2 inh: inactive; KCNQ2 enhance: 5.7*

Results for Cc1ccsc1C(=O)N1CC=C(c2ccccc2)CC1 ?
KCNQ2 inh: inactive

What do the screens show for `COc1ccc(C(=O)NNC(=O)CSc2nnc(-c3cccnc3)n2C)cc1`?
KCNQ2 inh: inactive

What do the screens show for `COc1ccc(C2CC(c3ccccc3)n3nc(NC(=O)c4cccs4)nc3N2)cc1` (stereo not drawn)?
KCNQ2 inh: -5.6*; KCNQ2 enhance: -5.6

What do the screens show for `O=C(CNS(=O)(=O)c1ccc(Cl)cc1)OCC(=O)N1CCCc2ccccc21`?
KCNQ2 inh: inactive
